Only some compounds are listed: those with a hit (about 12% of all), similar ones and a draw of the others.
G9a block: qHTS Assay for Inhibitors of Histone Lysine Methyltransferase G9a; AID 504332, 2011; G9a H3K9 monomethylation, AlphaScreen, 2 h; Potency, µM (top dose mostly 102 µM), usual class: inhibitors; Histone-lysine N-methyltransferase EHMT2 (Homo sapiens), Q96KQ7; 350,000 tested, 8.8% active; also: nearly all actives have a fitted effect of over 75% in size
Target sequence (Q96KQ7 913-1193 limits assumed): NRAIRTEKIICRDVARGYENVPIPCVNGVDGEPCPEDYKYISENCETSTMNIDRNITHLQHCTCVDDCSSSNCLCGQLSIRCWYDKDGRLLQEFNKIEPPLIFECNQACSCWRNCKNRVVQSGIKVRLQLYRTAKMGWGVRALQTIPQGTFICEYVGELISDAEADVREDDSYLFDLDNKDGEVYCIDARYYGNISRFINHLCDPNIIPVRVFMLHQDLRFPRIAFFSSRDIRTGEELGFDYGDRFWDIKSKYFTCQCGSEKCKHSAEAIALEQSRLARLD
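Step 1: enzyme (final 20 nM) with compound, 15 min RT. Step 2: substrate peptide 500 nM and SAM 20 uM, 2 h RT. Step 3: anti-H3K9me1 antibody and AlphaScreen beads, 10 min, then plate read.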
HP1b binding inh: HTS for Inhibitors of HP1-beta Chromodomain Interactions with Methylated Histone Tails | Chromobox protein homolog 1 (Homo sapiens), P83916 | AlphaScreen HP1-beta / biotin-H3K9me3 peptide binding | Potency, µM (titrated, usually from 114 µM), hits mostly inhibitors | 390,000 tested, 0.56% active | AID 540317, 2011; also: nearly all actives have a fitted effect of over 70% in size
Target sequence (P83916 whole entry, looked up): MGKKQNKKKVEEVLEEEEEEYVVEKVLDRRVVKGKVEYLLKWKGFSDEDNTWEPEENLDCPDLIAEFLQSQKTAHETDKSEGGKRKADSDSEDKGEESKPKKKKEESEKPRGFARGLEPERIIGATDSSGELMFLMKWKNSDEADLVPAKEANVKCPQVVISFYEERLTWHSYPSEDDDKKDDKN
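HP1-beta protein (50 nM final) preincubated 30 min at room temperature with biotinylated H3(1-18)K9me3 peptide (50 nM) in PBS pH 7.4, 0.01% Tween-20, then compound added for 30 min. AlphaScreen streptavidin donor/nickel chelate acceptor beads (10 ug/mL final), 30 min dark, luminescence read.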
JMJD2A Tudor inh: qHTS Assay for Inhibitors of JMJD2A-Tudor Domain. Potency, µM (top dose mostly 114 µM), hits mostly inhibitors. AID 504339, 2011. AlphaScreen JMJD2A-Tudor / H3K4me3 peptide binding. 390,000 tested, 4.4% active; also: nearly all actives have a fitted effect of over 50% in size
L3MBTL1 inh: qHTS Assay for the Inhibitors of L3MBTL1; AlphaScreen L3MBTL1–H3K9me1 peptide binding; Potency, µM (top dose mostly 57.1 µM), hits mostly inhibitors; 230,000 tested, 0.66% active; AID 485360, 2010; also: nearly all actives have a fitted effect of over 60% in size
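Read-out is AlphaScreen signal from streptavidin donor and nickel chelate acceptor beads (10 ug/mL final each) bridging L3MBTL1 (50 nM) and biotinylated K9-monomethylated H3(1-15) peptide (75 nM), after 30 min compound exposure at room temperature.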
BAZ2B inh: qHTS Assay for Inhibitors of BAZ2B. Potency, µM (series often up to 114 µM), actives largely listed as inhibitors. AlphaScreen BAZ2B-H3K14Ac peptide displacement. 360,000 tested, 4.4% active. AID 504333, 2011; also: nearly all actives have a fitted effect of over 60% in size
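BAZ2B (50 nM) with biotin-H3(5-23)K14Ac peptide (50 nM) in PBS pH 7.4, 0.01% Tween-20, preformed 30 min, then compound 30 min at room temperature; top concentration 110uM. AlphaScreen streptavidin donor/nickel chelate acceptor beads (10 ug/mL final), 20 min dark, signal read.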
Sfp PPTase inh: qHTS Assay for Inhibitors of Bacillus subtilis Sfp phosphopantetheinyl transferase (PPTase). 4'-phosphopantetheinyl transferase ffp (Bacillus subtilis), Q9F4F7. Biochemical Sfp PPTase activity, qHTS. Potency, µM, actives largely listed as inhibitors. 310,000 tested, 3.5% active;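 also: the enzyme is Sfp with the accession as filed and its product quenches rhodamine fluorescence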
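Fluorescence-quenching assay: 15 nM Sfp-PPTase preincubated 15 min at room temperature with compound, then 5 uM rhodamine-CoA and 12.5 uM BHQ-2-labelled YbbR peptide added. Fluorescence (ex 525/em 598 nm) read at start and after 30 min; difference gives rate.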
A number is an active result; 0 = inactive; ? = inconclusive; - = no result given; [ ] = another dose, or the depositor's remark. Calls follow the shape of the dose curve; as a rule, active = well fitted curve in the direction sought with a large enough effect; inconclusive = small, poorly fitted or top-dose-only effect, or another doubt; inactive = no such curve, though single readings can be large; an effect the other way counts as inactive or inconclusive.

SMILES	G9a block	HP1b binding inh	JMJD2A Tudor inh	L3MBTL1 inh	BAZ2B inh	Sfp PPTase inh
O=S(=O)(/N=S1/CC=CCN1S(=O)(=O)c1ccccc1)c1ccccc1 (stereo unspecified)	?	?	?	0	0	1.41µM
COc1ccc(S(=O)(=O)N2CC(C)N(C(=O)N(C)C)C2C(C)C)cc1 (stereo unspecified)	0	0	0	-	0	0
CCN(Cc1cc(=O)[nH]c2ccccc12)C(=O)c1ccc(C)cc1	0	0	0	0	0	0
Cc1nc2c(-c3ccc(F)cc3)c(C)[nH]n2c(=O)c1Cl	50µM	0	0	0	0	0
CCOC(=O)NC(=O)CSc1cc(C)c2cc(C)cc(C)c2n1	?	0	0	-	0	45µM
Fc1ccc(/C=N/n2cnn(Cc3ccccc3Cl)c2=S)cc1	20µM	0	0	0	0	50µM
COc1cc(-c2nn3c(C4CCCCC4)nnc3s2)cc(OC)c1OC	?	0	0	0	0	?
O=C(CSc1nnc(-c2cccnc2)n1Cc1ccco1)c1ccccc1	0[12.7 µM]	0	0	0	0	0
O=C(CC1C(=O)NCCN1Cc1cccc(Oc2ccccc2)c1)NCCCn1cccn1 (stereo unspecified)	50µM	0	0	0	0	0
CC1CC(c2ccccc2)n2nc(NC(=O)CCc3ccccc3)nc2N1 (stereo unspecified)	0	0	79µM	0	50µM	0
FC(F)(F)c1ccccc1/C=N/N1CCN(Cc2ccccc2)CC1	7.1µM	0	45µM	0	40µM	0
Cc1cc(Br)ccc1SCC(=O)OCC(=O)N1CCN(C(=O)c2ccco2)CC1	45µM	0	0	0	?	?
CC(C)c1ccc(C(=O)Nc2ccc(N3CCOCC3)cc2)cc1	50µM	0	0	0	0	0
CC(CNCC1CCCO1)COc1cccc2ccccc12 (stereo unspecified)	?	?	1.78µM	0	?	0
O=C(NC1CC(=O)N(c2ccc(F)cc2)C1)c1ccc(S(=O)(=O)N2CCCCC2)cc1 (stereo unspecified)	0	0	?	-	0	-
Cn1c(=O)c2c(nc(CN3CCN(c4ccccc4F)CC3)n2Cc2ccc(F)cc2)n(C)c1=O	0	0	0	-	-	-
COc1cc(CNCc2cccnc2)ccc1OCC(=O)NC(C)(C)C	?	0	0	0	0	0
Cc1ccc(-c2nc(CS(=O)CC(=O)NCc3ccc(Cl)cc3)c(C)o2)cc1 (stereo unspecified)	?	0	0	-	0	0
CCOC(=O)c1c(/N=C/N(C)C)sc(/C=N/Nc2ccccc2)c1-c1ccccc1	?	0	?	0	0	0
O=C(N/N=C/c1ccc(O)cc1O)c1ccc(CN2C(=O)c3cccc4cccc2c34)cc1	79µM	0	0	0	0	0
CCCCN(NC(C)=O)c1nc(Cl)nc(NC(C)C)n1	50µM	0	0	-	0	0
Cc1cc(C)nc(SCc2nnc(SCC(=O)Nc3nc(-c4ccccc4)cs3)n2-c2ccccc2)n1	?	0	79.4µM	-	0	0
O=C1CCC(=O)N1CCC(c1ccc(F)cc1)c1ccco1 (stereo unspecified)	0[12.7 µM]	0	0	0	0	0
O=C1OC(C2=CCCCC2)=NC12CC2	-	-	-	-	-	0
CCOC(=O)C1CCCN(c2ncnc3c2cnn3-c2ccc(C)c(Cl)c2)C1 (stereo unspecified)	0	0	0	-	0	-
SMILES	G9a block	HP1b binding inh	JMJD2A Tudor inh	L3MBTL1 inh	BAZ2B inh	Sfp PPTase inh
Cc1ccc(-n2nc(C)c(Sc3ccccc3[N+](=O)[O-])c2N)cc1	10µM	?	?	0	35µM	0
Cc1c(C(=O)Nc2nc(-c3ccc(F)cc3)ns2)oc2ccc(Br)cc12	0	0	0	-	0	-
CC1CCCCN1C(=O)COC(=O)c1cc([N+](=O)[O-])ccc1N1CCOCC1 (stereo unspecified)	44.7µM	0	0	0	0	-
COc1cc(CNc2cccc3[nH]c(C(F)(F)F)nc23)cc(OC)c1	40µM	0	50µM	-	?	0
COc1cccc(CN2CC(C(=O)NCc3cccc(N4CCCC4)c3)CCC2=O)c1 (stereo unspecified)	79.4µM	0	0	-	?	0
COc1ccc(-c2sc3ccccc3c2-c2ccc(O)cc2)cc1	-	0	0	0	-	-
CC(NO)C(C)(C)NO (stereo unspecified)	?	?	39.8µM	0	0	0
CNC(=O)CSc1nc2cc(S(=O)(=O)Nc3ccc(OC)cc3)ccc2o1	-	0	0	-	-	-
Cc1cccc(/C=N/n2c(COc3ccccc3)n[nH]c2=S)c1	3.2µM	0	?	-	?	56µM
CCOc1ccc2nc(NC(=O)C34CC5CC(CC(NC(C)=O)(C5)C3)C4)sc2c1	16µM	0	0	-	0	0
